Targets with a hit are over-represented here; the source holds about 7,900 in all. About 0.6% of all pairs of compound and target were hits.
compound: C1CCN(C1)C(=O)NC2=CC=CC(=C2)NC3=NC=C(C(=N3)NCCC4=CN=CN4)Br; experiment: log2 fold change, soluble protein after heating vs DMSO (PISA); higher = thermal stabilisation; K562 cells, 10 uM, 30 min; active = over 0.2 and 3.5 SD of the protein, either way, in both replicates (recomputed)
How it was run: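 K562 cells (2×10^6 cells/mL) were treated with 10 μM compound for 30 min, and aliquots were heated for 3 min over 48°C-58°C. Pooled aliquots were extracted in PBS with 0.5% NP-40 at 4°C, and the supernatant after 21,000xg for 90 min was measured by TMTpro 16plex LC-MS/MS with channel sums equalised. Reported thermal stability, relative to control samples and from duplicates, is a log2 fold change.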

Sequence of UniProt Q12996 (Q12996 whole entry, looked up): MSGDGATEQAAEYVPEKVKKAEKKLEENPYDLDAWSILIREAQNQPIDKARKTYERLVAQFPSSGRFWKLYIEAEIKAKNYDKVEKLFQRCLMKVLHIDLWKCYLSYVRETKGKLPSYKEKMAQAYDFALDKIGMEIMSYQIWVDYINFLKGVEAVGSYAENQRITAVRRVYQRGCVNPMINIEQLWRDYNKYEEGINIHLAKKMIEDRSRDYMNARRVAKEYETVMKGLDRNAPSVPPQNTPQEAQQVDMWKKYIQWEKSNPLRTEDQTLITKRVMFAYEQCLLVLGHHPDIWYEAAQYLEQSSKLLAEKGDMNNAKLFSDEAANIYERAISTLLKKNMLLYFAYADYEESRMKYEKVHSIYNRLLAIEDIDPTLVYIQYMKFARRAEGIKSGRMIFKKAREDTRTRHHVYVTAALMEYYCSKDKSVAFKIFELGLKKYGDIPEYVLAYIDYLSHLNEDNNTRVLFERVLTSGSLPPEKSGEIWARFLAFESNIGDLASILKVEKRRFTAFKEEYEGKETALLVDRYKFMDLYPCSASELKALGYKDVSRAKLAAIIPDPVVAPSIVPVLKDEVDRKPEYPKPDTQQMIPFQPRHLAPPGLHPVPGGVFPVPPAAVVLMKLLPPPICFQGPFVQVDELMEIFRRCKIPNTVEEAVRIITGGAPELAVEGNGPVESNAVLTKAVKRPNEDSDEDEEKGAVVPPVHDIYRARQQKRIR
Sequence of UniProt Q9Y6H1 (Q9Y6H1 whole entry, looked up): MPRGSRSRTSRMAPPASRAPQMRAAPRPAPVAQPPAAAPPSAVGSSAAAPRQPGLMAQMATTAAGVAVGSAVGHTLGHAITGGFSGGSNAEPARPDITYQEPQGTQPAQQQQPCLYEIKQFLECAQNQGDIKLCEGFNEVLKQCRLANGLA
Sequence of UniProt Q00534 (Q00534 whole entry, looked up): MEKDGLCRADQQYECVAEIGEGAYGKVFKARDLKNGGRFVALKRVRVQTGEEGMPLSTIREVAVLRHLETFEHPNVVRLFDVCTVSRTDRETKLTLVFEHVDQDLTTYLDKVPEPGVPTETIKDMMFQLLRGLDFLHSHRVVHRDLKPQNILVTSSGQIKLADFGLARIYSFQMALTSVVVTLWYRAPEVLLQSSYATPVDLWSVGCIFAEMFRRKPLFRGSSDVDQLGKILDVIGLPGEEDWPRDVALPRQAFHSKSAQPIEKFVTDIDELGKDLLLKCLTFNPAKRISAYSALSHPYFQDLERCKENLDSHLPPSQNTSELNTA
Sequence of UniProt Q7L3B6 (Q7L3B6 whole entry, looked up): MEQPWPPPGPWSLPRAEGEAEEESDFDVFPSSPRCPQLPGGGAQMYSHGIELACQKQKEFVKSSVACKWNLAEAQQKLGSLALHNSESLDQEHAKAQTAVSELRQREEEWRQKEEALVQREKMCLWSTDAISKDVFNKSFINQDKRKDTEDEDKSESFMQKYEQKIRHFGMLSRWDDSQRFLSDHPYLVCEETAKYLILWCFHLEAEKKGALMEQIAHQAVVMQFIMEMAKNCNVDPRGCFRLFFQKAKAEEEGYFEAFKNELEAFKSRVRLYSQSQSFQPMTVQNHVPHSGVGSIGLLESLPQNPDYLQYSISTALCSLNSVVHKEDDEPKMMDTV
Sequence of UniProt P08174 (P08174 whole entry, looked up): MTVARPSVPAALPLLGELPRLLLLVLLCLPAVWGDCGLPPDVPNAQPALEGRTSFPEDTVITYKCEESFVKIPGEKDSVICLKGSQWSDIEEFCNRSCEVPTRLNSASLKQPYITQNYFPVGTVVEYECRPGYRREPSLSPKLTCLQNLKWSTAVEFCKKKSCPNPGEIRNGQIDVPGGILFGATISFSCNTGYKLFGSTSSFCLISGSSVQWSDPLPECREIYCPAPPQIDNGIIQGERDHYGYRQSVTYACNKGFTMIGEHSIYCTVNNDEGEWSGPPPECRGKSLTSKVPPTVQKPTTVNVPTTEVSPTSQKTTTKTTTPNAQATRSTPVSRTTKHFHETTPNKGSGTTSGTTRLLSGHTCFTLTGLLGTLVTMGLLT
Sequence of UniProt Q13137 (Q13137 whole entry, looked up): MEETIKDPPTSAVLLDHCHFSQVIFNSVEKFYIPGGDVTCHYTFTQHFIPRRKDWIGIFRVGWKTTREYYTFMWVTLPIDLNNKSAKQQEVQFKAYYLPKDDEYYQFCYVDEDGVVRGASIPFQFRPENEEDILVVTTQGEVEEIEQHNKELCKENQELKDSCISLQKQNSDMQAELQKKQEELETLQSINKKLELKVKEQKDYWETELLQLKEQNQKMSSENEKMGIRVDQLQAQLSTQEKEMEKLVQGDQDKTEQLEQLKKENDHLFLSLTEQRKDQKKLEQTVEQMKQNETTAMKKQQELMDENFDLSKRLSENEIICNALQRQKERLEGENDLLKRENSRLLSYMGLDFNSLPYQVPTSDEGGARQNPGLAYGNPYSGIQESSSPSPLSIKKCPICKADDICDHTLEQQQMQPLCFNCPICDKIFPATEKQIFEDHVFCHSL
Sequence of UniProt O43405 (O43405 whole entry, looked up): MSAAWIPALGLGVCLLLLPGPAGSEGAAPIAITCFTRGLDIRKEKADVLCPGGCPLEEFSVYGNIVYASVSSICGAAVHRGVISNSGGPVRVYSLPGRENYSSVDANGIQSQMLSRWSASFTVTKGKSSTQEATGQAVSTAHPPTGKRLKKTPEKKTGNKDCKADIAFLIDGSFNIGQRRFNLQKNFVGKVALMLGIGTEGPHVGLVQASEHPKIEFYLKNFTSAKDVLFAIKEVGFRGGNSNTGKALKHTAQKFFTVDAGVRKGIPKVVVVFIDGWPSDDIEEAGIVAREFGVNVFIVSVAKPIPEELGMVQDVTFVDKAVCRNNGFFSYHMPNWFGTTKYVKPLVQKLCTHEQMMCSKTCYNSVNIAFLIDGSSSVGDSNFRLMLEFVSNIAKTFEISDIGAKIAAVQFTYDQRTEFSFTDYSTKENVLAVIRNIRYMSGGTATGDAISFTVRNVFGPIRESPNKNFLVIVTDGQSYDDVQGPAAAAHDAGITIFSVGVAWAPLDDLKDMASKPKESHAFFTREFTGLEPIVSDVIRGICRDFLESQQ
Sequence of UniProt P05937 (P05937 whole entry, looked up): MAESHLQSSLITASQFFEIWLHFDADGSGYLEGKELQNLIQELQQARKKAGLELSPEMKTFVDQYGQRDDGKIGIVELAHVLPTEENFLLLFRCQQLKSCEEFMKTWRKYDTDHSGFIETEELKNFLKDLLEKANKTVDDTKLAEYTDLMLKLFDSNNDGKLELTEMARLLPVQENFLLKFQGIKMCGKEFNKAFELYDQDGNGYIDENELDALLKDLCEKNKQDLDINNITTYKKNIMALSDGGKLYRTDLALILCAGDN
Sequence of UniProt P19397 (P19397 whole entry, looked up): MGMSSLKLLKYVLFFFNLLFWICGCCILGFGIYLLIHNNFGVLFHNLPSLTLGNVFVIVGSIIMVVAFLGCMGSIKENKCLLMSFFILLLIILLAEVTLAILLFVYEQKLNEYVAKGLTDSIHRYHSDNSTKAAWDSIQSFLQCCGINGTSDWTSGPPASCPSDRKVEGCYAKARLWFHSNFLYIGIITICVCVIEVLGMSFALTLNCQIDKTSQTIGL
Sequence of UniProt P14635 (P14635 whole entry, looked up): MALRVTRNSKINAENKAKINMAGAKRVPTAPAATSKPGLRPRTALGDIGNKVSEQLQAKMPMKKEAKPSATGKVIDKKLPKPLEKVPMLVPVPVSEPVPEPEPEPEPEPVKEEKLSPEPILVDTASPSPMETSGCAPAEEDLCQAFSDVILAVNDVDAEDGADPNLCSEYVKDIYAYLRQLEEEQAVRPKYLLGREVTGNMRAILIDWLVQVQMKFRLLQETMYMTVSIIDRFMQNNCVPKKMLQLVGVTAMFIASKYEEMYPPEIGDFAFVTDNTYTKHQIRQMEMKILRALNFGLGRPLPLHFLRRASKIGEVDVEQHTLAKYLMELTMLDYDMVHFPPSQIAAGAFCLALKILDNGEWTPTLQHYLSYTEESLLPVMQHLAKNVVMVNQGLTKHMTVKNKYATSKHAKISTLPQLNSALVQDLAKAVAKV
Sequence of UniProt Q8N4Q1 (Q8N4Q1 whole entry, looked up): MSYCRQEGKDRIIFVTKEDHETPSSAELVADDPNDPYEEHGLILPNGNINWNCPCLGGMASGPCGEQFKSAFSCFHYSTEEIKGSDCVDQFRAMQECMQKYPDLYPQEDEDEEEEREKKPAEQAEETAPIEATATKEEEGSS
Sequence of UniProt P42574 (P42574 whole entry, looked up): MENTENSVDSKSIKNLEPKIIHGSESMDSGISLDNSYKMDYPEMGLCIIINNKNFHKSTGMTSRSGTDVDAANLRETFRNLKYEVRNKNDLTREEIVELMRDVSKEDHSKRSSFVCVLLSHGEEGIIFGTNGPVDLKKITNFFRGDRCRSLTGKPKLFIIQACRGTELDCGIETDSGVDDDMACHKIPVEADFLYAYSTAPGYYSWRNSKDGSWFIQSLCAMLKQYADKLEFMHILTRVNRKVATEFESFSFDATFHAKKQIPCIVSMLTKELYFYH
Sequence of UniProt P67870 (P67870 whole entry, looked up): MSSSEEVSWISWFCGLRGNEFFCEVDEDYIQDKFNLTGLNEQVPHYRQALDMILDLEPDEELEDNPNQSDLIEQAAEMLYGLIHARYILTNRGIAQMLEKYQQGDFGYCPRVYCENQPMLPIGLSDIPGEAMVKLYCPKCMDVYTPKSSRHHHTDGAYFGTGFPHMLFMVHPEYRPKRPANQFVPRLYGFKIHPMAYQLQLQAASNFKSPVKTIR
Sequence of UniProt P46108 (P46108 whole entry, looked up): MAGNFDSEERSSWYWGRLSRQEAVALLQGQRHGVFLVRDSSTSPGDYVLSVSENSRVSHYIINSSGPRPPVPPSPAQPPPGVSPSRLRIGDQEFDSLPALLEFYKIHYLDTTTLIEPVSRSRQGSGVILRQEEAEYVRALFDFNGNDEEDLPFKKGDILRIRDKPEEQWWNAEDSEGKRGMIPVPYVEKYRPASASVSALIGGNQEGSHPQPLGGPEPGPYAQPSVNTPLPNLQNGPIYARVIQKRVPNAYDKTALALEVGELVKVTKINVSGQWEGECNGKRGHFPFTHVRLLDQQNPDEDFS

log2 fold change, inactive:
CDC37L1 (UniProt Q7L3B6) 0.203
CCNB1 (UniProt P14635) -0.011
CIT isoform 4 (UniProt O14578) -0.037
CALCOCO2 isoform 4 (UniProt Q13137) -0.016
CLCN3 isoform 2 (UniProt P51790) -0.012
CHCHD2 (UniProt Q9Y6H1) 0.003
CCNH (UniProt P51946) -0.011
CRK (UniProt P46108) 0.016
CHCHD1 (UniProt Q96BP2) 0.022
CALB1 (UniProt P05937) 0.019
CDK6 (UniProt Q00534) 0.017
COASY isoform 2 (UniProt Q13057) -0.011
CHD3 isoform 3 (UniProt Q12873) -0.125
CHCHD4 isoform 2 (UniProt Q8N4Q1) -0.678
CASP3 (UniProt P42574) -0.028
CSNK2B (UniProt P67870) -0.031
CSTF3 (UniProt Q12996) 0.027
C4orf33 (UniProt Q8N1A6) 0.017
COCH (UniProt O43405) -0.043
CD53 (UniProt P19397) -0.001
CD55 isoform 7 (UniProt P08174) -0.079
CLASP2 isoform 3 (UniProt O75122) -0.063

Source: the supplement of paper PMC10849652
